The nature of experiment [1]: Nuclear factor erythroid 2-related factor 2/antioxidant responsive element (Nrf2/ARE) small molecule agonists: luciferase reporter gene qHTS assay in human keratinocytes (AID 1919969). Also: nearly all actives have a fitted effect of over 35% in size. Also: potency is read from the fitted curve at half-maximal effect. In general terms: A reporter such as luciferase makes a cellular process visible.
Experiment [2] concerns the target Gonadotropin-releasing hormone receptor (Homo sapiens) (UniProt P30968). Briefly: Human gonadotropin-releasing hormone receptor (GnRHR) small molecule agonists, calcium flux assay in GnRHR-HEK293 cells (AID 1920063). Also: nearly all actives have a fitted effect of over 35% in size. The essentials:
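Fluorescence kinetics (480 nm excitation, 540 nm emission; 3 min, 1 s steps) report calcium mobilisation in human GnRHR-HEK293 cells in agonist mode. Dye incubation: 1 h, 37 C.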
On the technique in general: Calcium flux is commonly read through the fluorescence of an indicator in the cells.

Experiment [3] has as its target KiSS-1 receptor (Homo sapiens) (UniProt Q969F8). Briefly: Human kisspeptin (KISS1R) small molecule agonists, calcium flux assay in KISS1R-HEK293 cells (AID 1920064; active = well fitted activation curve with a large enough effect in the repeat runs). The method in brief: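 Measures KISS1R agonism through calcium-sensitive dye fluorescence in stably transfected HEK293 cells, read for 3 min after pin-tool compound delivery; 15-point titrations in triplicate.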

The nature of experiment [4]: G protein-coupled receptor (GPCR) small molecule agonists, calcium flux assay: HEK293 wild type cell line counter screen (AID 1920065). The essentials: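 Readout: fluorescence at 480 nm excitation/540 nm emission, sampled at 1 s intervals for 3 min. Cells had been cultured 18 h, then dye-loaded 1 h at 37 C before compound or ATP addition.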
The nature of experiment [5]: p53 small molecule agonists, cell-based qHTS assay with rat liver microsomes (AID 1963578). The essentials: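 p53RE-bla cells were exposed to compounds together with rat liver microsomes (0.5 mg/mL final) and NADPH (0.5 mg/mL final) for 16 h at 37 C, then read by LiveBLAzer beta-lactamase fluorescence after 2 h at room temperature.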
For orientation: Quantitative high-throughput screening tests each substance at several concentrations.

Experiment [6] is described as follows: p53 small molecule agonists, cell-based qHTS assay with human liver microsomes: qHTS cell viability counter screen (AID 1963579). Also: nearly all actives have a fitted effect of over 45% in size. The essentials:
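p53RE-bla cells (4,000/well) were pre-incubated 5 h at 37 C, then given compounds in DMSO plus human liver microsomes (0.5 mg/mL final) and NADPH (0.5 mg/mL final) for 16 h at 37 C. Viability was read by CellTiter-Glo luminescence.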

Experiment [7] can be described thus: p53 small molecule agonists, cell-based qHTS assay with rat liver microsomes: qHTS cell viability counter screen (AID 1963580). Also: nearly all actives have a fitted effect of over 45% in size. Also: potency is read from the fitted curve at half-maximal effect. The method in brief:
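Intracellular ATP, by CellTiter-Glo luminescence, defines viability. HCT-116 p53RE-bla cells, 4,000 per well, were compound-treated in the presence of rat liver microsomes and NADPH for 16 h at 37 C.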

A short description of experiment [8]: p53 small molecule agonists, cell-based qHTS assay: qHTS cell viability counter screen (AID 1963581). Also: nearly all actives have a fitted effect of over 45% in size. The method in brief: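 In the same plates used for the p53 bla reporter, HCT-116 cells given compounds for 16 h at 37 C received CellTiter-Glo; luminescence was recorded 30 min later at room temperature.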
Experiment [9] in a line: p53 small molecule agonists, cell-based qHTS assay (AID 1963582; active = well fitted activation curve with a large enough effect in the signal ratio in the repeat runs, not every such curve was filed as active; the % refers to the signal ratio). The method in brief:
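Compounds are pin-transferred in DMSO onto p53RE-bla cells and incubated 16 h at 37 C. The B/G FRET beta-lactamase substrate is then applied for 2 h at RT and fluorescence recorded.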

For experiment [10], the target named is 5-hydroxytryptamine receptor 2A (Homo sapiens) (UniProt P28223). In words: 5-hydroxytryptamine receptor 2A (HTR2A) small molecule antagonists, cell-based qHTS assay (AID 1963586). Also: nearly all actives have a fitted effect of over 45% in size. The method in brief: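 Antagonist-mode intracellular calcium assay: DOI (4 nM) added after 5 min compound pre-incubation at room temperature to dye-loaded HTR2A-CHO cells. Fluorescence followed for 3 min, sampled every second.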

For experiment [11] the target is unchanged. Briefly: 5-hydroxytryptamine receptor 2A (HTR2A) small molecule agonists, cell-based qHTS assay (AID 1963587). Also: nearly all actives have a fitted effect of over 30% in size. The method in brief:
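Kinetic calcium-flux fluorescence (2 min, 1 sec intervals) after compound addition in agonist mode. HTR2A-CHO cells were cultured 18 h, then dye-loaded 1 h at 37 C.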

Experiment [12] deals with Muscarinic acetylcholine receptor M1 (Homo sapiens) (UniProt P11229). In words: Cholinergic receptor muscarinic 1 (CHRM1) small molecule antagonists, cell-based qHTS assay (AID 1963588). Also: nearly all actives have a fitted effect of over 40% in size. The method in brief: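 CHRM1-CHO calcium-flux assay, antagonist mode. Cells were seeded 18 h, dye-loaded 1 h at 37 C and given compound for 5 min at RT, then acetylcholine was added at 50nM. FDSS fluorescence was read 3 min; 15 concentrations, three runs.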

Experiment [13] shares this target. In words: Cholinergic receptor muscarinic 1 (CHRM1) small molecule agonists, cell-based qHTS assay (AID 1963589). Also: nearly all actives have a fitted effect of over 35% in size. The essentials:
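Each compound was tested at 15 concentrations across three independent runs on dye-loaded CHO cells stably expressing human CHRM1, reading intracellular calcium fluorescence kinetically at 1 sec intervals.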

Experiment [14] can be described thus: cAMP Responsive Elements (CRE) small molecule agonists, cell-based qHTS assay (AID 1963590). The essentials:
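Cell line: CRE-bla HEK 293T; medium DMEM/10% dialyzed FBS/0.1 mM NEAA/1 mM pyruvate/25 mM HEPES; 3 h compound exposure; beta-lactamase FRET readout after 2 h substrate loading at RT.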

A short description of experiment [15]: cAMP Responsive Elements (CRE) small molecule antagonists, cell-based qHTS assay (AID 1963591; active = well fitted inhibition curve with a large enough effect in the signal ratio in the repeat runs, not every such curve was filed as active; the % refers to the signal ratio). The essentials: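 Inhibition of NKH477-driven (0.25 uM final) CRE-beta-lactamase signal in HEK293T cells, 3 h compound exposure at 37 °C, detected by FRET substrate fluorescence.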
Experiment [16] concerns the target Beta-2 adrenergic receptor (Homo sapiens) (UniProt P07550). Briefly: Adrenergic beta2 receptor (ADRB2) small molecule agonists, cell-based qHTS assay (AID 1963593).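 Also: CHO cells stably overexpressing human ADRB2.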 The method in brief:
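CHO cells stably over-expressing ADRB2 were plated overnight at 37C, then dosed with compounds plus a stimulation mix containing 100uM IBMX and 25uM Ro-20-1724 for 0.5hr at room temperature. cAMP was measured by HTRF competition, 1hr.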

Experiment [17] has the same target. Briefly: Adrenergic beta2 receptor (ADRB2) small molecule antagonists, cell-based qHTS assay (AID 1963592). Also: series mostly up to about 92 µM; nearly all actives have a fitted effect of over 50% in size. The essentials:
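Cells (CHO, stable ADRB2 overexpression) incubated 18-20hr at 37C; compounds added from DMSO; agonist mix (1nM isoproterenol, 100uM IBMX, 25uM Ro-20-1724) added; 0.5hr RT; d2-cAMP and anti-cAMP-cryptate added; 1hr RT; 665/615 nm read.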

The target in experiment [18] is D(2) dopamine receptor (Homo sapiens) (UniProt P14416). Briefly: Dopamine D2 receptor (DRD2) small molecule agonists, cell-based qHTS assay (AID 1963594). Also: nearly all actives have a fitted effect of over 35% in size. The essentials: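 cAMP accumulation in DRD2-HEK293 cells measured by HTRF after 1 h detection; compounds added 10 min before NKH477 (200nM […]) forskolin-analogue stimulation, 30 min at room temperature, with Ro20-1724 present at 0.1 mM final.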

Experiment [19] has the same target. Briefly: Dopamine D2 receptor (DRD2) small molecule antagonists, cell-based qHTS assay (AID 1963595; active = well fitted inhibition curve with a large enough effect in the signal ratio in the repeat runs, with a control signal flat; the % refers to the signal ratio). The essentials:
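HEK293 cells stably expressing DRD2, preincubated with 0.1 mM Ro20-1724 and compounds 10 min, were stimulated with 200 nM NKH477 plus 12 nM quinpirole for 30 min at room temperature; cAMP measured by HTRF (665/620 nm).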

Experiment [20] can be described thus: p53 small molecule agonists, cell-based qHTS assay with human liver microsomes (AID 1963577). The essentials: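 p53RE-bla reporter cells were pre-incubated 5 h at 37 C, then treated with compounds plus human liver microsomes (0.5 mg/mL final) and NADPH (0.5 mg/mL final) for 16 h at 37 C. Beta-lactamase activity was read by LiveBLAzer fluorescence after 2 h at room temperature.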

Several values for one entry are separate records, joined by “and”; a condition that tells them apart may be missing. Equal entries are not always repeated. Results filed as inconclusive are left out. Activity calls are given as the source filed them. Unless noted, calls follow the shape of the full dose curve.

Sequence of Beta-2 adrenergic receptor (Homo sapiens) (P07550 whole entry, looked up): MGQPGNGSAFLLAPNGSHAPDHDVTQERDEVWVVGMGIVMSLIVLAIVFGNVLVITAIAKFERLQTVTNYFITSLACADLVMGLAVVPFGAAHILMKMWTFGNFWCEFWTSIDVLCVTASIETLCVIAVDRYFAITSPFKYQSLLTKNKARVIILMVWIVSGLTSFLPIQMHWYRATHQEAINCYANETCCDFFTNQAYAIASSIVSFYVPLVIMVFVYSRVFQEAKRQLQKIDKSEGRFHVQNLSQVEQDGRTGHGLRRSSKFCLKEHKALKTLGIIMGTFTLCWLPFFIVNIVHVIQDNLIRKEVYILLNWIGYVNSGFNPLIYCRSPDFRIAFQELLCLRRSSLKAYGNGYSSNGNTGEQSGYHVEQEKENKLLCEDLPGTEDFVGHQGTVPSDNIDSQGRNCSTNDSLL
Sequence of KiSS-1 receptor (Homo sapiens) (Q969F8 whole entry, looked up): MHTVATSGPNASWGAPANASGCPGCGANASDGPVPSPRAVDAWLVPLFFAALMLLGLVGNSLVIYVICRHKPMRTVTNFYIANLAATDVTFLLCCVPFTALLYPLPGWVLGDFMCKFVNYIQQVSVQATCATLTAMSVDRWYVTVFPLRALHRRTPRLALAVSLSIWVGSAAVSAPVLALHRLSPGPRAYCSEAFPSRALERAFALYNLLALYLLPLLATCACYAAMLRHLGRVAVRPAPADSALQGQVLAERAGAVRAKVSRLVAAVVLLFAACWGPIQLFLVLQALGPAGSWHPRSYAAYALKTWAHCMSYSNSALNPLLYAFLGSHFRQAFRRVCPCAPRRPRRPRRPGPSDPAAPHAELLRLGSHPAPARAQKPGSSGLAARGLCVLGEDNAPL
Sequence of Gonadotropin-releasing hormone receptor (Homo sapiens) (P30968 whole entry, looked up): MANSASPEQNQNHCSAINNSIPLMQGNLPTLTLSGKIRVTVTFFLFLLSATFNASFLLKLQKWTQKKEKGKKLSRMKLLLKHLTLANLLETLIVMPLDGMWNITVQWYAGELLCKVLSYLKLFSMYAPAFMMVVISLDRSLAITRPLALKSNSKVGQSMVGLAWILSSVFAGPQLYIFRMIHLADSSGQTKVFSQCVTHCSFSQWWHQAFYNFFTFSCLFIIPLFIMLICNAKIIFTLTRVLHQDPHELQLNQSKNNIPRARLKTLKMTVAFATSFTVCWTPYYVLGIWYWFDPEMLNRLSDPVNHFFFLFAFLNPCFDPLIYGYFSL
Sequence of Muscarinic acetylcholine receptor M1 (Homo sapiens) (P11229 whole entry, looked up): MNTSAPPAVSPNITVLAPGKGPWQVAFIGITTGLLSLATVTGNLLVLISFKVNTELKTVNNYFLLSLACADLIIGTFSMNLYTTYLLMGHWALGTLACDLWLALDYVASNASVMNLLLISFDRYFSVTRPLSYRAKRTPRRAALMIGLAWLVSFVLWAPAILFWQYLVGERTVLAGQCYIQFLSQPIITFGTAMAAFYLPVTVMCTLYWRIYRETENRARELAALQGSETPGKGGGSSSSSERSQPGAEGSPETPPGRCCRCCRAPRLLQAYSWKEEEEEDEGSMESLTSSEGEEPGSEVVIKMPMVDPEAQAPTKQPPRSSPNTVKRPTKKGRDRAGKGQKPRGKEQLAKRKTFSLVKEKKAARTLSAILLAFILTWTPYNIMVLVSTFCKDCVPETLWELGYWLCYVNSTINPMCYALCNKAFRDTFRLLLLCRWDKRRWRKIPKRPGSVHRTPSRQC
Sequence of 5-hydroxytryptamine receptor 2A (Homo sapiens) (P28223 whole entry, looked up): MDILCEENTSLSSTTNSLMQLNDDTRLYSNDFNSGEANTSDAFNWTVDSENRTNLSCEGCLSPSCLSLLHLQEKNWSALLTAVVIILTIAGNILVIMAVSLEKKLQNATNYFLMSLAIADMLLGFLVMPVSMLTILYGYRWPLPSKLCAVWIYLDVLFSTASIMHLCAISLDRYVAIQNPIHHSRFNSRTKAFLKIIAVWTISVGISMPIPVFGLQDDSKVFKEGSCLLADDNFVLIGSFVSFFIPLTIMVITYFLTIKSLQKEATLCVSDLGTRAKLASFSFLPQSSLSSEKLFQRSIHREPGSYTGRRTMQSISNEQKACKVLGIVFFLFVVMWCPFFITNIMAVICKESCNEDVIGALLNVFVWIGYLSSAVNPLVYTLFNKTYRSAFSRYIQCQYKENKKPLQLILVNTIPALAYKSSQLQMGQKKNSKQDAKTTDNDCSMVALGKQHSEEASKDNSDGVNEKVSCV
Sequence of D(2) dopamine receptor (Homo sapiens) (P14416 whole entry, looked up): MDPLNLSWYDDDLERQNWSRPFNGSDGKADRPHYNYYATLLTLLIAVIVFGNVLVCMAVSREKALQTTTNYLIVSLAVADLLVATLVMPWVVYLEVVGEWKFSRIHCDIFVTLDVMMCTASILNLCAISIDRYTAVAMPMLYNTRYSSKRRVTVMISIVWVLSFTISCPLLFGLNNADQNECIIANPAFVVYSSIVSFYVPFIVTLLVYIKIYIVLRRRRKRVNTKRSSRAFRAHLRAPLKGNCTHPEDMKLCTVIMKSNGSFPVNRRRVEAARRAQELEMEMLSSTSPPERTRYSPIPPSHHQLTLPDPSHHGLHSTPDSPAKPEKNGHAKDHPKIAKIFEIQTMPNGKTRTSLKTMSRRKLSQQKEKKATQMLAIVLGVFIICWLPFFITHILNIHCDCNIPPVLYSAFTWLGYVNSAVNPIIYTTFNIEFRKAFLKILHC

Regarding `O=S(=O)(O)c1cc(S(=O)(=O)O)c2c(N=Nc3ccccc3)c(O)ccc2c1`, the Potency result in experiment [1], in experiment [2], in experiment [3], in experiment [4], in experiment [5] and in experiment [6] was “inactive” each time. The Potency entry in experiment [7], in [8], in [9], in experiment [10], in [11] and in experiment [12] was “inactive” throughout. The Potency result in experiment [13], in experiment [14], in [15] and in experiment [16] was “inactive” throughout.

Regarding `Nc1ccc2ccccc2c1S(=O)(=O)O`, in experiment [1], the Potency is 44.1 µM (active). For the same compound, the Potency entry in experiment [2], in experiment [3], in [4], in [5], in experiment [6] and in experiment [7] was “inactive” throughout. Moreover, the Potency result in [8], in experiment [10], in experiment [11], in experiment [13], in [14] and in experiment [15] was “inactive” throughout. Also, the Potency result in [17], in [18] and in [19] was “inactive” in each case.

Consider `CN(C)C(=O)Oc1cccc([N+](C)(C)C)c1`, for which the Potency result in experiment [1], in [2], in experiment [3], in [4], in [5] and in experiment [6] was “inactive” in each case. Moreover, the Potency result in [7], in experiment [8], in experiment [9], in experiment [14], in experiment [15] and in experiment [18] was “inactive” each time. For the same compound, in experiment [19], the Potency entry is “inactive”.

Take `CSc1ccc(/C=C2/C(C)=C(CC(=O)O)c3cc(F)ccc32)cc1`: the Potency result in experiment [1], in experiment [2], in experiment [3], in experiment [4], in [20] and in experiment [7] was “inactive” throughout. Further, the Potency entry in experiment [17], in experiment [18] and in [19] was “inactive” throughout.

Turning to `Oc1c(I)cc(Cl)c2cccnc12`, the Potency in [1] was 2.16 µM (active) and 3.35 µM (active); in experiment [7], 14.1 µM (active). The Potency entry in experiment [2], in experiment [3], in [4], in experiment [5], in [6] and in [8] was “inactive” throughout. In addition, the Potency result in experiment [9], in experiment [10], in experiment [11], in [12], in experiment [13] and in experiment [14] was “inactive” each time. For the same compound, the Potency result in [15], in [17], in experiment [18] and in experiment [19] was “inactive” each time.

With `Nc1ccc(-c2ccc(F)cc2)cc1`, the Potency entry in experiment [1], in [2], in experiment [3], in experiment [4], in [20] and in experiment [6] was “inactive” throughout. In addition, the Potency result in experiment [8], in experiment [9], in [11], in [12], in experiment [13] and in experiment [14] was “inactive” throughout. The Potency result in experiment [17], in experiment [18] and in [19] was “inactive” in each case.

As for `CCCCCC[C@@H](O)C/C=C\CCCCCCCC(=O)O`, the Potency entry in experiment [1], in experiment [2], in experiment [3], in experiment [4], in experiment [5] and in experiment [6] was “inactive” in each case. In addition, the Potency entry in experiment [7], in experiment [8], in experiment [9], in experiment [13], in experiment [15] and in experiment [17] was “inactive” in each case. The Potency result in [16], in experiment [18] and in experiment [19] was “inactive” each time.

Turning to `CCCCC1C(=O)N(c2ccccc2)N(c2ccc(O)cc2)C1=O` (stereo unspecified), the Potency in experiment [1] is 10.6 µM (active). The Potency entry in experiment [2], in experiment [3], in experiment [4], in [5], in experiment [6] and in experiment [7] was “inactive” throughout. Moreover, the Potency result in [8], in experiment [10], in [11], in [12], in [13] and in [17] was “inactive” each time. In experiment [18], the Potency entry is “inactive”.
